Assay outcomes deposited in PubChem BioAssay by Bradner/Qi Labs at DFCI.
CBX7 inh: CBX7 chromodomain binding inhibitors, primary screen, biochemical, AlphaScreen. Chromobox protein homolog 7 (Homo sapiens), O95931. AlphaScreen His6-CBX7 / biotin-H3K27me3 peptide binding; hits give low values. normalised signal (fraction of DMSO) (test concentration not listed). hit rate 1.1% among 66,000. AID 1224903, 2016; in the data active means normalised signal below about 0.5
Target sequence (O95931 whole entry, looked up): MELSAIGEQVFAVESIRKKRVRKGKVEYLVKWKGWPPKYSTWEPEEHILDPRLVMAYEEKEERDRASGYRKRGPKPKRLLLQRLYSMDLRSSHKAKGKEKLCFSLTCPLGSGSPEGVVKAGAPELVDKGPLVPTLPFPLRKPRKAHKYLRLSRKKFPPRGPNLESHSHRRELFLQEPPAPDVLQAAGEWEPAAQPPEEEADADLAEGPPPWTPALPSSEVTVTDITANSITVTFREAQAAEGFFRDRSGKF
A number is an active result; 0 = inactive. Shown is part of a subset that was picked to be rich in hits.

SMILES	CBX7 inh
O=C(CC(Sc1cccc2cccnc12)c1ccc(F)cc1)c1cccs1 (stereo unspecified)	0.0063
COc1cccc(-c2nn(C)c3sc(C(=O)N4CCN(c5cc(C)ccc5C)CC4)cc23)c1	0
COc1ccc(CN2CC(C(=O)NCc3ccc(F)cc3)CC2=O)cc1 (stereo unspecified)	0
Cc1ccc(Nc2c(-c3cccc(Br)c3)nc3cc(C)ccn23)cc1	0
Cc1ccnc(Nc2nc(-c3sc(N)nc3C)cs2)c1	0.404
CN1CCN(CCCNC(=O)Cn2ncc3c2-c2ccccc2OC3)CC1	0
Cc1cccn2c(Nc3ccc4c(c3)OCCO4)c(-c3ccsc3)nc12	0
CCCCNC(=O)CN1C(=O)CSc2ccc(S(=O)(=O)N3CCCCC3)cc21	0
CCc1ccc2c(c1)c(=O)c(S(=O)(=O)c1ccc(Cl)cc1)cn2CC(=O)Nc1ccc(F)cc1	0
Cc1ccc(-c2nnc(Nc3ccc4c(c3)ncn4C)c3ccccc23)cc1	0
O=C(Nc1nc(-c2ccccn2)cs1)c1ccc(S(=O)(=O)N2CCCc3ccccc32)cc1	0
COc1ccc(-c2nnc(Nc3ccc(Cl)c(Cl)c3)c3ccccc23)cc1	0
COc1c(-c2cc(-c3ccccc3)n[nH]2)c(O)c(OC)c2occc12	0
CCCCN1CCCc2cc(CN(CCCN3CCOCC3)C(=O)Nc3ccc(C)c(C)c3)ccc21	0.22
O=C(CSc1ncnc2ccccc12)NCC1CCCO1 (stereo unspecified)	0
COc1ccc(N2CCN(C(=O)Cc3c(C(=O)O)n(C)c4ccccc34)CC2)cc1	0
CCOc1ccc2ccccc2c1-c1nc2sc3c(c2c(=O)[nH]1)CCCC3	0
Cc1ccc(Nc2c(-c3ccccc3)nc3ccccn23)cc1	0
CCC(Sc1nc(Nc2ccc(F)cc2)c2ccccc2n1)C(=O)NCc1cccnc1 (stereo unspecified)	0
O=C1C2=C(Nc3ccccc3SC2c2ccco2)c2ccccc21 (stereo unspecified)	0.39
COc1ccccc1NC(=O)Cn1cnc2sc(C(=O)NCc3cccnc3)c(C)c2c1=O	0
Cc1ccccc1OCc1nc(C#N)c(N2CCCCCC2)o1	0.47
Cc1ccc(Nc2c(-c3ccccc3)nc3cc(C)ccn23)cc1	0
COCc1nnc(NC(=O)c2ccc(S(=O)(=O)N3CC(C)OC(C)C3)cc2)o1 (stereo unspecified)	0
NC(=O)c1ccc(-c2ncc(-c3ccccc3)o2)cc1	0.424
SMILES	CBX7 inh
Cc1ccc(Nc2c(-c3c(F)cccc3Cl)nc3cccc(C)n23)cc1	0
COc1ccc(N2CCN(c3oc(COc4ccc(Cl)cc4)nc3C#N)CC2)cc1	0
CCn1c(=O)cc(OCC(=O)Nc2ccc(Cl)cc2)c2ccccc21	0
Cc1ccccc1Nc1c(-c2ccc(Cl)cc2)nc2cccc(C)n12	0
Cc1ccc(NC(=O)c2cnn(-c3ccccc3)c2C2CCN(C(=O)OC(C)(C)C)CC2)cc1F	0
Cc1ccc(-c2nc(CSCC(=O)NC(C)CCc3ccccc3)c(C)o2)cc1 (stereo unspecified)	0
CCC1CCCCN1S(=O)(=O)c1ccc(C(=O)Nc2nnc(-c3cccc(OC)c3)o2)cc1 (stereo unspecified)	0
Cc1ccc(NC(=O)c2c(C)nc(Nc3nc4ccccc4o3)nc2C)cc1	0
CCC(Cc1ccccc1)NC(=O)CN1C(=O)CCSc2ccccc21 (stereo unspecified)	0
COc1ccc(CCNC(=O)CCc2c(C)nc3cc(-c4ccc(Cl)cc4)nn3c2C)cc1OC	0
COc1ccc(-c2nc(-c3cccc(F)c3)[nH]c2-c2ccc(OC)cc2)cc1	0
Fc1ccc(Nc2c(-c3ccccn3)nc3ccc(Br)cn23)cc1	0
O=C(Nc1ccc(Oc2ccccc2)cc1)c1cccc(NC2=NC3CS(=O)(=O)CC3S2)c1 (stereo unspecified)	0
Cc1cccn2c(Nc3ccc4c(c3)OCCO4)c(-c3ccc(N(C)C)cc3)nc12	0.41
Cc1ccccc1NC(=O)c1cnc(Nc2nc3ccccc3o2)nc1C	0.17
Cc1ccc(-c2nc3cnccn3c2Nc2ccc(C(C)C)cc2)cc1	0
COc1cccc(-c2nc(-c3ccccc3)c(-c3cc([N+](=O)[O-])ccc3C)[nH]2)c1	0.47
CCC(C)N(CCNC(=O)C1CCN(C(=O)c2cc3sccc3n2C)CC1)C1CCCCC1 (stereo unspecified)	0
Cc1ccc2c(c1)Oc1cc([N+](=O)[O-])cc(Oc3ccccc3C)c1C(=O)N2	0.049
Cc1cc(N2CCN(c3ccc(F)cc3)CC2)n2nc(C)c(-c3ccc(Cl)cc3)c2n1	0
Cc1c(-c2ccccc2)nc2sc3c(c2c1N)CCCC3	0.474
Cc1ccc2c(c1)Oc1cc([N+](=O)[O-])cc(Oc3ccc(Cl)cc3)c1C(=O)N2	0.2
CCCCOCC(O)CN1CCN(C(C)=O)CC1 (stereo unspecified)	0
O=C(Cc1c(C(=O)O)[nH]c2ccccc12)NCC1CCCO1 (stereo unspecified)	0
CCCOc1ccc(C(C)(O)CN2CCOCC2)cc1 (stereo unspecified)	0
SMILES	CBX7 inh
COc1ccc(-c2nc(-c3cccs3)[nH]c2-c2ccccc2)cc1OC	0
Cc1cc(C)cc(NC(=O)CSc2nccn2-c2ccccc2)c1	0
CCOc1ccc(C2CC(=O)Nc3cc(OCC)c(OCC)cc32)cc1 (stereo unspecified)	0
Cc1cccc(-n2c(Cc3cc(=O)[nH]c(=O)[nH]3)nnc2SCC(=O)Nc2nccs2)c1	0
CC1(C)CC(=O)C2=C(C1)N(c1ccccc1)C(=O)CC2c1cccs1 (stereo unspecified)	0
Clc1ccc(-c2nc3ccccn3c2Nc2ccc3c(c2)OCCO3)cc1	0
